# High-throughput results as filed in PubChem BioAssay.
# Rows were chosen to be rich in hits. Some 4.1% of all compounds tested hit in one or more screens of this group.
# BoNT-F LC inh = BoNT F light chain protease inhibition; AID 588497; inhibition, % at 10 µM; 0.22% of 360,000 active; Multiplex microsphere protease cleavage assay, flow cytometry; in the data active means inhibition above about 35%, passing the limit was not always enough; inconclusive means no clear call, values can overlap the other calls; further: plate controls were buffer without enzyme for full effect and enzyme alone for no effect
# DUSP3 inh = blocks human VHR1 dual specificity phosphatase; recombinant VHR phosphatase, pNPP absorbance; AID 1654; inhibition, % at 13.3 µM; P51452; 0.52% of 290,000 active; in the data active means inhibition above about 50%
# Target sequence (P51452 whole entry, looked up): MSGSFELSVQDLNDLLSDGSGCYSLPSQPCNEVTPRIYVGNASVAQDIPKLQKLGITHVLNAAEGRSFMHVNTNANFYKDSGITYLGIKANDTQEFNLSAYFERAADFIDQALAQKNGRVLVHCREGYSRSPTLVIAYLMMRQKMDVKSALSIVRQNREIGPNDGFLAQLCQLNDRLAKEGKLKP
# Bead autofluor = flagged as autofluorescent in microsphere protease counterscreen. compound autofluorescence counterscreen, microsphere flow cytometry; hits give high values. fluorescence intensity (no concentration beside the values). 3.1% of 360,000 active; in the data active means fluorescence intensity above about 16000; inconclusive means no clear call, values can overlap the other calls
# MazEF act = MazEF (E. coli) toxin RNase activation; P0AE70; 0.32% of 350,000 active; AID 504720; FAM/BHQ RNA-DNA oligo cleavage fluorescence, 5 h; activation, % at 20 µM; in the data active means activation above about 50%
# Target sequence (P0AE70 whole entry, looked up): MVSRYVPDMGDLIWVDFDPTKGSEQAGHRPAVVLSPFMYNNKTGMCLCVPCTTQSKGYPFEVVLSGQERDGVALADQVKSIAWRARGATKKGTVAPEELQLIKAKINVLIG
# BoNT-A LC inh2 = inhibitors of Botulinum neurotoxin A light chain protease. multiplex microsphere protease substrate cleavage, flow cytometry. inhibition, % at 10 µM. 0.17% of 360,000 active. AID 588499; further: plate controls were buffer without enzyme for full effect and enzyme alone for no effect
# Anthrax LF prot = inhibitors of Bacillus anthracis lethal factor protease | P15917 | AID 588501 | inhibition, % at 10 µM | 0.12% of 360,000 active | multiplex microsphere protease cleavage assay, LF; further: plate controls were buffer without enzyme for full effect and enzyme alone for no effect
# * marks the source's active call; other numbers are inactive results; ? = inconclusive; / = no result given. Unless noted, no stated cut-off is given here; in the data, active means inhibition above about 30%; inconclusive means no clear call, values can overlap the other calls; inactive means below that.
SMILES,BoNT-F LC inh,DUSP3 inh,Bead autofluor,MazEF act,BoNT-A LC inh2,Anthrax LF prot
COc1ccc(-c2cc(NC=O)c3ncc(-c4ccc(OC)c(OC)c4)n3c2)cc1,-5,/,3978,/,0,-7
CC(C)NC(=O)C1CCN(C(=O)C(C(=O)c2ccccc2)n2cc(Cl)ccc2=O)CC1 (stereo not drawn),-3,22,23513*,2,0,0
COc1ccc(C)cc1/C=C/C(=O)N1CCN(S(=O)(=O)c2cccs2)CC1,3,/,3554,5,0,-2
COC(=O)[C@]12CCCCC=C1N(CCC1=CCCCC1)C(=O)[C@H](CC(=O)NCCCN1CCCC1=O)C2,-10,/,5853,/,0,-1
COc1ccc(C(CNC(=O)C(CCSC)NC(=O)c2ccccc2Cl)N2CCCCC2)cc1 (stereo not drawn),1,/,3610,5,1,-1
CC(C(=O)c1ccc(Cl)cc1Cl)n1cncn1 (stereo not drawn),2,-15,4175,5,0,-4
Cc1ccc(OCC(=O)N(C)CCc2ccccn2)cc1,1,15,24016*,-6,?,-2
COc1ccc(-n2cc(-c3ccccc3)c3c(N4CCN(CCO)CC4)ncnc32)cc1,8,-12,20444*,-10,7,-2
CCOC(=O)C1CCN(C(=O)CN(c2ccc3c(c2)OCCO3)S(C)(=O)=O)CC1,0,8,22882*,-1,-1,-10
Cc1nc2n(n1)CC(O)CS2 (stereo not drawn),-6,38,23205*,0,-3,-1
CCCCN1CC(N2CCN(C(=O)c3ccco3)CC2)CS1(=O)=O (stereo not drawn),-14,/,4833,/,-2,-19
Cc1ccc(OCC(=O)Nc2ccc(S(=O)(=O)Nc3ccccn3)cc2)c(C)c1,-7,56*,2321,-2,0,-2
O=C(CSc1nn(-c2ccccc2)c(=S)s1)Nn1cnnc1,-10,30,3527,3,-1,-3
Cc1ccc2nsnc2c1S(=O)(=O)Nc1ccccc1C(=O)O,?,3,4856,4,-10,-1
Nc1nnc(-c2cc3ccccc3oc2=O)s1,3,-5,4215,1,-1,0
Cc1cc(NC(=O)CSc2nc3ccccc3cc2C#N)no1,0,21,5291,55*,0,0
COc1ccc(-c2csc(N3CCN(C(=O)c4ccccc4)CC3)n2)cc1,-2,3,4289,3,-1,-11
COC(=O)CCC(=O)c1oc2ccc(Br)cc2c1N,1,-22,16549*,-2,0,-3
Cc1nc2ccccc2n1CC(=O)NN,2,-5,2240,-10,0,-2
O=C(CNCc1cccs1)NC12CC3CC(CC(C3)C1)C2,-7,30,4622,7,-1,-5
Cc1ccccc1OCCN=Cc1c(O)n(C)c(=O)n(C)c1=O,3,24,22922*,1,2,1
CCOC(=O)c1ccccc1NC(=O)COC(=O)c1ccc(C)c(S(=O)(=O)N2CCOCC2)c1,10,15,?,5,1,?
Cc1cccc2cc(C(c3nnnn3CC3CCCO3)N3CCOCC3)c(=O)[nH]c12 (stereo not drawn),8,22,18150*,-2,?,-7
O=C(CS(=O)c1cccc(C(F)(F)F)c1)Nc1ccc(Cl)cc1Cl (stereo not drawn),3,22,5567,-9,0,-2
Cc1cc(OCC(=O)N(Cc2ccco2)C2CCS(=O)(=O)C2)ccc1Cl (stereo not drawn),?,13,3267,5,1,-13
SMILES,BoNT-F LC inh,DUSP3 inh,Bead autofluor,MazEF act,BoNT-A LC inh2,Anthrax LF prot
COc1ccc(CN2C(=O)CC(=O)NC2=S)cc1,-4,26,2641,0,-1,0
C=CCNc1nc(N(c2ccccc2)c2ccccc2)nc(-n2ccnc2)n1,-6,17,20613*,-5,-3,0
Cc1ccc2c(c1)C1CC(C)(O2)N(c2cccc(C(=O)N3CCN(c4ccccn4)CC3)c2)C(=O)N1 (stereo not drawn),-4,56*,5611,7,1,0
Cc1ccc(NC(=O)N/C=C/c2ccco2)cc1C,-2,-4,21513*,11,?,2
N#CC(=C1NC(=O)c2ccccc21)c1nc2ccccc2n1CCO,-2,/,3454,2,-1,2
Cc1cc(NC(=O)c2csc([C@@H]3O[C@H](CO)[C@H](O)[C@H](O)[C@H]3O)n2)n(C)n1,1,/,3626,/,0,-2
CCCNC(=O)CN1C(=O)c2ccccc2Sc2ncccc21,-1,44,3990,1,2,30*
CON/C=C(\C=Nc1ccc(Cl)cc1)c1ncc(C(F)(F)F)cc1Cl,-1,-18,23332*,2,0,-4
